# DUSP1 inh = blocks human MKP-1 phosphatase activity. hit rate 0.15% among 65,000. recombinant MKP-1, OMFP hydrolysis fluorescence. AID 374. P28562. inhibition, %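 (compounds tested at a single concentration somewhere between 10 and 100 µM)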;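 active = inhibition above about 50%, limit read from the data; inconclusive = inhibition over screen mean plus 3 SD, below that limit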;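 note: 0% = DMSO max control wells and 100% = wells with enzyme stopped by NaOH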
# Cdc25B inh = inhibitors of human Cdc25B phosphatase; P30305; recombinant Cdc25B, OMFP fluorescence Ex485/Em525; inhibition, %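 (compounds tested at 10 µM final in the well)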; hit rate 0.1% among 65,000; AID 368; in the data active = inhibition above about 50%
# MMP13 inh = inhibitors of human MMP13; AID 570; MMP-13 fTHP FRET cleavage, Mca fluorescence; hit rate 0.07% among 65,000; inhibition, % at 4 µM;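 active = inhibition above the mean of compound-free control plate wells plus 3 SD, cut at about 14% in these data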;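 note: 0% = DMSO wells and 100% = wells with reference MMP-13 inhibitor after basal subtraction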
# BAP1 block = blocks human BAP1 ubiquitin-AMC hydrolysis. recombinant BAP1, Ub-AMC hydrolysis fluorescence kinetic; active compounds read low. calls only at 20 µM. hit rate 0.48% among 72,000;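 active = activity remaining at or below 50% of control, provided the compound also passes the data quality filters; inactive = the rest, including low values that fail the filters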;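 note: 100% = DMSO wells rate and 0% = substrate alone blank rate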
# Target sequence (Q92560 whole entry, looked up): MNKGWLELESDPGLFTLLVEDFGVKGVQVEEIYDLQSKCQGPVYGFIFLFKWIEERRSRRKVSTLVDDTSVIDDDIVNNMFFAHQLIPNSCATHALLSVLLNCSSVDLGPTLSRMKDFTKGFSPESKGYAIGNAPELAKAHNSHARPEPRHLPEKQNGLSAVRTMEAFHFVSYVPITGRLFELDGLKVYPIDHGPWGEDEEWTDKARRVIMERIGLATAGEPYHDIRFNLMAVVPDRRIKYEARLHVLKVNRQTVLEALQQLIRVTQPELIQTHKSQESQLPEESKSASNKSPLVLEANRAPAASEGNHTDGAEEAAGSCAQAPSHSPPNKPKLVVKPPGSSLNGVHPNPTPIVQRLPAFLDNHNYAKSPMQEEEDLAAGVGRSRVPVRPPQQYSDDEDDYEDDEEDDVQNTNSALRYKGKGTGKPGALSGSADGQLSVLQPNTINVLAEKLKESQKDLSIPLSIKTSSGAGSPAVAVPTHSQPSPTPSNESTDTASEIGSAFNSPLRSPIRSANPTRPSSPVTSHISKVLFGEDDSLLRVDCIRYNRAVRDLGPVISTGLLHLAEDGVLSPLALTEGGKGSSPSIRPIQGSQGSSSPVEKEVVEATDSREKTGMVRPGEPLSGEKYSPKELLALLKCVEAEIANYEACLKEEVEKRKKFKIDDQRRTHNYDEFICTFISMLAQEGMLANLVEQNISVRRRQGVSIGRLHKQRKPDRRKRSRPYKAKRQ
# WNV protease inh = blocks West Nile virus NS2B-NS3 protease activity | WNV NS2B-NS3 protease, fluorogenic substrate Ex360/Em465; active compounds read low | z-score (test concentration not listed) | hit rate 0.18% among 65,000 | P06935; in the data active = z-score below about -3
# Redox cycler = redox cycling H2O2 generation, MKP probe counter-screen | EC50, µM | DTT, phenol red/HRP | AID 672 | shares compounds with DUSP1 inh | 60 tested, under 10 active; call rule not given here
# BAP1 inh confirm = BAP1 (human) enzyme inhibition, confirmed | shares compounds with BAP1 block | purified BAP1, Ub-ethyl ester hydrolysis, HPLC; active compounds read low | % of control activity, % at 20 µM | hit rate 8% among 310;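 active = percent of control activity at or below 60%; inconclusive = HPLC trace unusable from injection failure or solvent front hiding peaks; inactive = the rest, plus ubiquitin peak ratio over a set limit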
# * marks the source's active call; other numbers are inactive results; i = inactive; ? = inconclusive; · = not tested or not shown; + = active, no number. In the library only some 0.93% were active in any assay of this set; here they are far more common.
SMILES,DUSP1 inh,Cdc25B inh,MMP13 inh,BAP1 block,WNV protease inh,BAP1 inh confirm,others
Cc1csc2ncc(C(=O)NCc3ccccc3Cl)c(=O)n12,8,0,-84,·,-0.42,·,
CCCSc1nnc(NC(=O)c2sc3nc(-c4cccs4)ccc3c2N)s1,53*,20,-32,·,-0.29,·,Redox cycler=>50
CCC(c1nnnn1C1CCCC1)N(Cc1cccs1)Cc1cc2cc(C)ccc2[nH]c1=O (configuration not stated),26,-12,-2,+,-0.93,76,
COc1ccc(Cn2c(C)nc3c(c2=O)c2nc4ccccc4nc2n3Cc2ccco2)cc1,40,7,-12,i,-1.1,·,Redox cycler=>50
CCOC(=O)c1ccc2c(c1)C1C=CCC1C(C(=O)O)N2 (configuration not stated),57*,27,3,·,-0.52,·,Redox cycler=>50
COc1ccc(NC(=O)Cc2nc3ccccc3[nH]2)cc1,9,-14,-14,i,-0.55,·,
COc1ccc(-c2cnn(-c3ccccc3)c2N)cc1OC,9,2,6,i,-0.05,·,
COc1ccc2nc(NC(=O)CSC3=NCCS3)sc2c1,-17,-6,-8,i,1.2,·,
Cc1cc(NC(=O)c2ccc(S(=O)(=O)N3CCCC3)cc2)nc2c1c(=O)oc1ccccc12,67*,0,-15,i,-0.59,·,Redox cycler=>50
O=C(O)c1ccc(CN2CCCCC2)o1,17,1,-2,i,0.13,·,
COc1ccc(CNC(=O)C(NS(=O)(=O)c2ccc3c(c2)CCCN3C(C)=O)C(C)C)cc1 (configuration not stated),7,8,3,i,-0.91,·,
O=C(O)c1cc(N2C(=O)c3ccc([N+](=O)[O-])cc3C2=O)cc(N2C(=O)c3ccc([N+](=O)[O-])cc3C2=O)c1,·,·,·,i,·,·,
COC(=O)CSc1nc2sc3c(c2c(=O)n1-c1ccccc1)CCN(C)C3,-3,6,-28,i,-0.87,·,
CCOC(=O)C1CCN(c2nc3cc(OC)ccc3cc2C#N)CC1,-13,-12,-30,+,1.3,117,
FC(F)(F)c1ccc(N2CCOCC2)c(Nc2nc3ccccc3n3cnnc23)c1,61*,-10,-4,·,-1.9,·,Redox cycler=>50
Nc1c(N2CCCC2)cc(Cl)c2nonc12,72*,5,0,i,0.5,·,Redox cycler=>50
O=C(CCn1cnc2ccccc2c1=O)Nc1ccc(S(=O)(=O)N2CCCC2)cc1,3,-13,1,i,0.97,·,
COc1cc(-n2nnnc2SCC(=O)N2CCN(c3ccc(F)cc3)CC2)c(OC)cc1Cl,0,0,-5,·,0.62,·,
COC(=O)c1c(C)oc2ccc(N(C(=O)c3ccc([N+](=O)[O-])cc3)S(=O)(=O)c3ccc(Cl)cc3)cc12,·,·,·,i,·,·,
CCc1ccc2[nH]c(=O)c(CN(Cc3ccc4c(c3)OCO4)Cc3nnnn3C3CCCC3)cc2c1,33,-22,-6,·,1.5,·,
COc1ccccc1C(c1nnnn1CCc1ccccc1)N1CCN(c2ccccc2)CC1 (configuration not stated),10,-4,4,+,0.01,89,
COc1ccc(Cn2c3nc4ccccc4nc3c3c(=O)n(Cc4ccco4)c(C)nc32)cc1,41,16,-3,i,0.99,·,
CC(C)c1nc(SCC(=O)Nc2cccc(C(F)(F)F)c2)c2c(=O)n(C)c(=O)n(C)c2n1,12,-1,1,+,-1.1,103,
Cc1cc(NC(=O)c2cn(C3CCCCC3)c(=O)c3c2c2ccccc2n3C)no1,2,-8,-13,+,-1.2,102,
Cc1ccccc1NC(=O)c1ocnc1C,4,-5,7,i,1.9,·,
SMILES,DUSP1 inh,Cdc25B inh,MMP13 inh,BAP1 block,WNV protease inh,BAP1 inh confirm,others
O=C(c1cccs1)c1no[n+]([O-])c1C(=O)c1cccs1,91*,11,0,i,-0.83,·,Redox cycler=>50
NC(=O)c1cc2cc(Cl)ccc2oc1=Nc1ccccc1,·,·,·,i,·,·,
Cc1cccc(OCC(=O)Nc2ccc(N3CCN(S(C)(=O)=O)CC3)cc2)c1C,-17,5,-2,+,0.3,98,
CCn1c(SCC(=O)Nc2ccc3c(c2)c2ccccc2n3CC)nnc1-c1ccco1,64*,24,8,·,-3*,·,Redox cycler=>50
Cc1csc(NC(=O)c2sc3nc(-c4cccs4)ccc3c2N)n1,29,2,-35,·,-0.38,·,
Nc1nc2c(s1)CCc1c-2cnn1-c1ccccc1,52*,19,-15,i,-0.16,·,Redox cycler=>50
Cc1cccc(OCC(=O)Nc2ccc(Cl)cn2)c1,·,·,·,i,·,·,
Cc1cc(C)n2c(SCC(=O)N3CCN(S(=O)(=O)c4ccc(Cl)cc4)CC3)nnc2n1,56*,-1,1,i,-1.7,·,Redox cycler=>50
Cc1sc(NC(=O)CSc2nnc(-c3ccccc3)o2)c(C#N)c1C,-2,-6,4,+,0.01,37*,
CC1CCCC(NC(=O)CCn2c(=O)oc3ccccc32)C1C (configuration not stated),4,-5,3,i,0.31,·,
CCCCCNC(=O)c1ccc2c(=O)[nH]c3c(C(=O)NCC4CCCO4)sc(=S)n3c2c1 (configuration not stated),55*,-4,4,i,-0.56,·,Redox cycler=>50
CC(C)Sc1nc2sc3c(c2c2nnc(SCC(=O)NCc4ccco4)n12)CCCC3,54*,15,-2,i,-0.53,·,Redox cycler=>50
Cc1cc(NC(=O)c2ccc(S(=O)(=O)N3CCOCC3)cc2)nc2c1c(=O)oc1ccccc12,36,-2,4,·,-0.8,·,
CCC(=O)N1CCc2cc(S(=O)(=O)NC(C(=O)NCc3ccc(C)cc3)C(C)C)ccc21 (configuration not stated),15,25,-2,+,1.8,i,
Cc1ccc2cc(CN(Cc3ccc(F)cc3)Cc3nnnn3C3CCCC3)c(=O)[nH]c2c1,18,-24,0,+,-0.16,86,
C=CCn1c2ccccc2n2cc(-c3ccc([N+](=O)[O-])cc3)nc12,·,·,·,i,·,·,
Cc1ccccc1OCC(=O)Nc1ccc(N2CCN(S(C)(=O)=O)CC2)cc1,10,3,-18,i,0.32,·,
COc1ccc(C2CC(=O)N3CN(c4ccc(C)c(Cl)c4)CSC3=C2C#N)cc1OC (configuration not stated),30,-12,6,+,-1.8,?,
CCOC(=O)C1Cn2c(nc3c(c2=O)C2(CCCC2)Cc2ccccc2-3)S1 (configuration not stated),5,-5,-12,+,0.65,97,
O=C(O)c1ccc2c(c1)C1C=CCC1C(C(=O)O)N2 (configuration not stated),·,·,·,i,·,·,

# Compound activity: PubChem, several laboratories
